Data as given in PubChem BioAssay AID651725 (National Center for Advancing Translational Sciences (NCATS), 2012).
Hit rate of the full screen: of about 360,000 compounds, about 2,000 (0.56%) were called active. Inconclusive results (about 2%) are left out. The sample as a whole holds a higher share of actives than the screen did. A number with no mark means an inactive call. Rule as the data show it: active = activity change below about -65%; inconclusive = mostly about -30% to -63%; inactive = weaker than that.

These compounds were tested against Homeobox protein SIX1 (Homo sapiens) + Protein phosphatase EYA2 (Homo sapiens) (UniProt Q15475+O00167) (assay: qHTS Assay for Inhibitors of the Six1/Eya2 Interaction). Conditions: AlphaScreen GST-Six1/His-Eya2 binding, biochemical; stronger effect = lower value.
In short: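 Homogeneous AlphaScreen proximity assay pairing GST-Six1 with His-tagged Eya2 (added as 5X mix: 250 nM and 500 nM) in 50 mM Tris pH 8.0, 300 mM NaCl, 1 mM TCEP. Glutathione donor and nickel acceptor beads; 1 h, 37 °C, dark.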
% is scaled to controls: 0 for no effect and ±100 for the full control effect.

Sequence of Homeobox protein SIX1 (Homo sapiens) + Protein phosphatase EYA2 (Homo sapiens) (O00167 whole entry, looked up): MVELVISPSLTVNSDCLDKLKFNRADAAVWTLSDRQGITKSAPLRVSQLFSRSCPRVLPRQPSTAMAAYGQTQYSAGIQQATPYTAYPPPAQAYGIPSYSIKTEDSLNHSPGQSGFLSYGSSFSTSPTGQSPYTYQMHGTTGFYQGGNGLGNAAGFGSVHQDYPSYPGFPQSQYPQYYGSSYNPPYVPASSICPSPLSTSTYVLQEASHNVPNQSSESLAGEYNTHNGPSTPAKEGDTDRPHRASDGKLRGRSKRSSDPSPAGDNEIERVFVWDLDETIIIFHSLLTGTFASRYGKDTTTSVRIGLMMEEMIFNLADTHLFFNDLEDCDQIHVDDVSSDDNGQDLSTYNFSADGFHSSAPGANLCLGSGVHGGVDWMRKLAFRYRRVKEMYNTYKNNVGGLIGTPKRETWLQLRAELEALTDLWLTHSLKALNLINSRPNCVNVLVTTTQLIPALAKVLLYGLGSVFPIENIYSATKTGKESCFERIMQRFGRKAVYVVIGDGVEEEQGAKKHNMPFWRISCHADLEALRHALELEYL
Sequence of Homeobox protein SIX1 (Homo sapiens) + Protein phosphatase EYA2 (Homo sapiens) (Q15475 whole entry, looked up): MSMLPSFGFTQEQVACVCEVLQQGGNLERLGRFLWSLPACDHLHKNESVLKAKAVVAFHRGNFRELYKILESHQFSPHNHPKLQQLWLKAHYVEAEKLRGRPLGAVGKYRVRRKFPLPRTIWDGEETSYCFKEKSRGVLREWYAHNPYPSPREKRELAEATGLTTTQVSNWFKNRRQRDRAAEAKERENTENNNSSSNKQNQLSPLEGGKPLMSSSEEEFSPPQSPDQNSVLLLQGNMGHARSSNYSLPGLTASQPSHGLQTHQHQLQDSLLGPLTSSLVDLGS

SMILES	activity change
Cc1cc(OCc2ccc(C(=O)Nc3ccc(C(=O)O)cc3)o2)ccc1Cl	-9.21%
CCC(C(=O)NC(C)(C)C)n1c(-c2ccccc2)nc2ccccc21 (configuration not stated)	2.19%
Nc1c(C(=O)c2cccs2)sc2nsc(SCCN3CCCCC3)c12	19.7%
CCCCCCCCN1C(=O)[C@H](CC(=O)NCc2cccc3ccccc23)C[C@@]2(C(=O)OC)CCCCC=C12	0.0747%
O=C(C(NS(=O)(=O)c1cccc2nsnc12)c1ccccc1)N1CCN(c2ccccc2)CC1 (configuration not stated)	-0.046%
O=C(NCCCc1ccccc1)C(=O)NCC1OCCN1S(=O)(=O)c1ccccc1 (configuration not stated)	5.49%
Nc1nonc1-n1nnc(C(=O)N/N=C\c2ccncc2)c1CN1CCCCC1	-5.55%
O=C1CN(C(=O)c2ccccc2F)C(c2ccc(F)cc2)c2cc(F)ccc2N1 (configuration not stated)	10.1%
O=c1[nH]c2cccnc2n(CCNc2ncc(C(F)(F)F)cc2Cl)c1=O	5.43%
CC(C)NC(=O)C(=O)NCCCOC(C)C	7.72%
Cc1n[nH]c(=O)nc1N/N=C/c1cccs1	-90.5% (active)
CCOc1ccc(N2C(=O)CSC2=NC#N)cc1	2.91%
COc1ccc(N2c3ccccc3CN(Cc3ccccc3)[C@@H](C)[C@H]2Cc2ccc(-c3ccccc3)cc2)cc1	-12.3%
CN(C)C=NC(=O)c1cccn1-c1ncc(C(F)(F)F)cc1Cl	7.6%
CCCCOCCCNC(=O)C[C@@H]1C[C@@]2(C(=O)OC)CCCCC=C2N(CCC2=CCCCC2)C1=O	-2.51%
COc1cc(/C=C/CO)cc(OC)c1O[C@@H]1O[C@H](CO)[C@@H](O)[C@H](O)[C@H]1O	5%
CCC(C(=O)Nc1c(C)cccc1C)n1c(-c2cc(C)cs2)nc2ccccc21 (configuration not stated)	4.28%
COC(=O)c1scc(S(=O)(=O)C(C)(C)C)c1-n1cccc1	5.88%
CCCCC(=O)NC(c1ccc(OC)c(OC)c1)c1ccc2cccnc2c1O (configuration not stated)	-90.3% (active)
CCc1ccc(-c2cc(C)no2)cc1S(=O)(=O)NCCc1ccc(S(N)(=O)=O)cc1	-4.17%
CC(=O)N1c2ccc(S(=O)(=O)N3CCC(C(=O)NCc4ccc(F)cc4)CC3)cc2CC1C (configuration not stated)	-0.504%
Cc1cc(NC(=O)c2ccccc2C)no1	9.99%
S=C(Nc1cccnc1)Nc1ccccn1	6.86%

SMILES	activity change
Cc1cc(C)c(S(=O)(=O)NN=C2c3ccccc3[C@H]3Cc4csc[n+]4[C@@H]23)c(C)c1	-12.5%
Cc1cc([N+](=O)[O-])c(NC2CCCCC2)c([N+](=O)[O-])c1	-69.3% (active)
N#Cc1ccc(OCC(=O)Nc2nc(-c3ccccn3)cs2)cc1	-90% (active)
NNC(=O)c1nnn(-c2nonc2N)c1CN1CCCC1	4.15%
CC(=O)N1Cc2cc(C(=O)NCc3cccc(F)c3)nc(-c3cccc(C4=CCCC4)c3)c2[C@H]1CCO	-15.8%
Nc1ccc2nc3c(=O)[nH]c(=S)[nH]c3nc2c1	-79.3% (active)
COc1ccccc1C(=O)NCC(=O)OCC(=O)NNC(=O)c1ccc(Br)cc1	-6.57%
COc1cc(C=C(OC(C)=O)c2ccc3c(c2)OCO3)cc(OC)c1OC	-21%
COC(=O)[C@@]12C[C@@H](CC(=O)NCCCCc3ccccc3)C(=O)N(CCc3ccc(OC)c(OC)c3)C1=CCC(C)(C)C2	-8.99%
O=C1c2ccccc2C(=O)N1CCCc1nc(-c2ccccc2)no1	1.31%
Cn1c(SCC(=O)Nc2ccc(Cl)cc2)nc(O)cc1=O	7.12%
O=C(Oc1ccc(F)cc1)N1CCOCC1	-1.89%
CC(C)(C)NC(=O)C(CCc1ccccc1)n1c(=O)c(-c2ccccc2)nc2ccccc21 (configuration not stated)	7.94%
Cc1cc(NC(=O)CSc2ncc(C(F)(F)F)cc2Cl)no1	1.15%
Cc1ncc(CO)c(/C=N/NC(=O)c2cccc(S(=O)(=O)N3CCCC3)c2)c1O	-82.4% (active)
O=C1c2ccccc2C(=O)c2c1cccc2N1CCN(Cc2ccccc2)CC1	-88.9% (active)
O=C(CCN1C(=O)C2C3C=CC(C3)C2C1=O)Nc1ccccc1F (configuration not stated)	2.72%
Nc1nnnn1/N=C/c1cc([N+](=O)[O-])ccc1O	-65.9% (active)
O=C(NCCc1ccccc1)/C(=C\c1ccc([N+](=O)[O-])cc1)NC(=O)c1ccccc1	2.96%
O=C(c1ncn2c1c(=O)[nH]c1ccccc12)N1CCc2ccccc2C1	-3.9%
CCCNC(=O)c1cc(C2CCCCN2S(=O)(=O)c2cn(C)cn2)on1 (configuration not stated)	0.952%
O=C(NCCOc1ccccc1)c1ccccc1F	6.38%
Cc1ccc2c(c1)c1ncnc(N3CCc4ccccc4C3)c1n2C	-7.75%

SMILES	activity change
O=C1c2cccc3cccc(c23)C(=O)N1CCCCCc1n[nH]c(=S)o1	-80.1% (active)
CC(C)(C)C(=O)c1c(N)[nH]c(C(=O)c2ccccc2)c1-c1ccc(F)cc1	-8.67%
CCc1ccc(Oc2coc3cc(OC(=O)c4cc5ccccc5oc4=O)ccc3c2=O)cc1	-6.39%
O=[N+]([O-])c1ccc(C=Nc2ccc(Cl)cc2Cl)s1	-73.2% (active)
COc1ccc(C(=O)NNC(=O)c2cc(C)[nH]n2)cc1	1.78%
CCOc1ccc(C(CCc2ccccc2)NC(=O)c2ccc(OC)c(OC)c2)cc1OCC (configuration not stated)	-5.59%
CC(C)CN1C(=O)CN(S(C)(=O)=O)CC1(C)C(=O)NCc1ccccc1 (configuration not stated)	5.67%
CCOC(=O)c1nc(Nc2ccc(C(=O)OC)cc2)c2ccccc2n1	-84.8% (active)
COC(=O)C[C@H]1C=C[C@H](NC(=O)c2ccc(F)cc2)[C@@H](CO)O1	7.11%
N#Cc1ccc(C(C(=O)NCc2ccccc2)n2c(=O)c(-c3ccco3)nc3ccccc32)cc1 (configuration not stated)	2.42%
O=C(NCc1ccccc1Cl)C1CCC(CNc2c(N3CCCCC3)c(=O)c2=O)CC1 (configuration not stated)	5.37%
C=CCOc1ccccc1/C=N/NC(=O)Cc1ccccc1	-1.77%
Cc1ccc(-c2c(N)nc3ncccn23)cc1	-9.22%
O=S1(=O)CC(N2CCN(Cc3ccccc3F)CC2)CN1Cc1cn(Cc2cccc(C(F)(F)F)c2)nn1 (configuration not stated)	1.67%
O=C(COc1cc(Cl)c(Cl)cc1Cl)NCCc1ccccn1	-7.95%
CCOC(=O)N1CCN(C(c2ccnc3ccccc23)c2nnnn2-c2c(C)cccc2C)CC1 (configuration not stated)	18.3%
COC(=O)[C@]12CCCCC=C1N(Cc1ccc3c(c1)OCO3)C(=O)[C@H](CC(=O)NCc1cccs1)C2	-7.98%
COC(=O)c1ccc2nc(-c3cccc(Br)c3)c(Cc3ccccc3C(F)(F)F)n2c1	-10.3%
Nc1nonc1-n1nnc(C(=O)N/N=C/c2ccccc2O)c1CN1CCCC1	-91.1% (active)
Cc1cc([N+](=O)[O-])c(=O)[nH]c1C	4.44%
Nc1nnnn1/N=C/c1cccs1	2.77%
CN(Cc1ccccc1)C(=O)[C@@H]1CCCN1C(=O)[C@@H]1CCCN1C(=O)c1c(F)cccc1F	7.39%
CNc1[nH]ncc1[N+](=O)[O-]	-66.5% (active)

SMILES	activity change
CCOC(=O)[C@]12CCC=C1N(Cc1ccco1)C(=O)[C@H](CC(=O)N1CCSCC1)C2	13%
O=C1NC[C@H](CCCCN2C[C@H](Cc3ccccc3)N(Cc3ccccc3)C(=O)C2=O)N(CCc2ccc(O)cc2)C1=O	-1.72%
Cc1c(NS(=O)(=O)c2ccc(NC3CCCC3)c([N+](=O)[O-])c2)c(=O)n(-c2ccccc2)n1C	-0.483%
O=C(O)C1C2CC2CN1C(=O)c1ccc(Cl)cc1Cl (configuration not stated)	2.75%
O=C1Nc2ccccc2-n2nnnc2C1N1CCN(c2cccc(C(F)(F)F)n2)CC1 (configuration not stated)	0.68%
CCN(CC)CCOc1ccc2c(c1)C(=NNC(=O)c1ccccn1)c1cc(OCCN(CC)CC)ccc1-2	-74.3% (active)
CC(C)C1Cc2[nH][nH]c(=O)c2C(c2ccc(Cl)cc2)O1 (configuration not stated)	-11.7%
Cc1c(N=Nc2ccc(N(C)C)cc2)c(=O)n(-c2ccccc2)n1C	-7.33%
CCOC(=O)[C@]12CCC=C1N(CCC1=CCCCC1)C(=O)[C@H](CC(=O)NCc1ccc(C)o1)C2	-7.25%
Cc1cc(OCc2cc(C(=O)NCc3cc(C(C)C)no3)no2)cc(C)c1Cl	14%
Cc1cccc(C)c1NC(=O)CN1CCN(c2ccc(F)cc2)CC1	-0.798%
CCOc1cc(/C=N/NC(=O)c2cccc(S(=O)(=O)N3CCOCC3)c2)ccc1OCC(=O)N(C)C	-8.33%
CC1CCCCC1NC(=O)COc1ccc(C#N)cc1 (configuration not stated)	-10.9%
CCCCn1nnnc1C1(C)CCC(=O)N1Cc1ccc(OC)c(OC)c1 (configuration not stated)	-14.1%
O=C(C[C@H]1CC[C@H]2[C@@H](COC[C@H](O)CN2C(=O)c2ccccn2)O1)N1CCN(c2ccccc2)CC1	-7.33%
Oc1ccc(Br)cc1/C=N/Nc1ccccn1	-77.2% (active)
Cn1c(N)c(C(=O)COC(=O)c2cnc(Cl)c(Cl)c2)c(=O)n(C)c1=O	-92.3% (active)
CCOc1ccc(-n2c(O)c(/C=N/Nc3nnc(C)c(=O)[nH]3)c3ccccc3c2=O)cc1	-93.7% (active)
CCN(CC(=O)NC1CCS(=O)(=O)C1)c1nc(-c2cccnc2)nc2ccccc12 (configuration not stated)	5.63%
COC(=O)C[C@@H]1C=C[C@@H](NC(=O)c2cccnc2)[C@@H](CO)O1	13.6%
O=c1ccc2c(-c3ccccc3S(=O)(=O)O)c3ccc(O)c(O)c3oc-2c1O	-87.1% (active)
O=C(NCCc1ccco1)c1nn(Cc2ccccc2)c(=O)c2ccccc12	-4.25%
CCOc1ccc(N/C(N)=N/c2nc(C)c(C)c(=O)[nH]2)cc1	1.12%
